The values that follow come from PubChem BioAssay (Tox21).

Inconclusive results are not listed. Activity calls are given as the source filed them. Calls follow the shape of the dose curve; as a rule, active = well fitted cell-killing curve with a large enough effect in the repeat runs; inconclusive = weak or mixed curves; inactive = flat fitted curve, though single readings scatter.
% is scaled to controls: 0 for no effect and ±100 for the full control effect.

The assay is described as follows: qHTS RealTime-Glo MT Cell Viability Assay in HepG2 cells - 8 hour (AID 1224873). Also: nearly all actives have a fitted effect of over 55% in size. Conditions: RealTime-Glo luminescence; series mostly up to 76.8 µM; viability change, negative = cytotoxic: at the top concentration. From the text: National Center for Advancing Translational Sciences [NCATS]
NIH Chemical Genomics Center [NCGC]
U.S. Environmental Protection Agency [EPA]
National Institutes of Environmental Health Sciences [NIEHS]
National Toxicology Program [NTP]
U.S. Food and Drug Administration [FDA]
Measure of cell viability is critical in the cell-base assay. Analysis of cell viability is necessary for the characterization of cell responses to cytotoxic drugs and environmental stress. A RealTime-Glo MT Cell Viability Assay to monitor cell viability in real time of continues cell culture during 40 hours of compound treatment was used to screen Tox21 10K library compounds in HepG2 cells. The RealTime-Glo MT Cell Viability Assay is a nonlytic, homogeneous, bioluminescent method to measure cell viability in real time using a simple, plate-based method. The assay involves adding NanoLuc luciferase and a cell-permeant prosubstrate to cells in culture. Viable cells reduce the proprietary prosubstrate to generate a substrate for NanoLuc luciferase. This substrate diffuses from cells into the surrounding culture medium, where it is rapidly used by the NanoLuc Enzyme to produce a luminescent signal. The signal correlates with the number of viable cells, making the assay well suited for cytotoxicity studies.
Tox21 Assay Protocol Summary:
The mixture of HepG2 cell suspension and reagents were dispensed at 600cells/6 ul/well in 1536-well tissue culture treated black solid bottom plates using a Multidrop dispenser. After the assay plates were incubated at a 37 C/5% CO2 incubator for 5 hours, 23 nL of compounds dissolved in DMSO, positive and negative controls was transferred to the assay plate by a pintool work station. The plates were incubated at 37 C for 40 hours. The luminescence intensity were measured at 0h, 8h, 16h, 24h, 32h and 40h time points using ViewLux plate reader during compound treatment.
For `CNCc1ccc(NC(=O)c2c[nH]c3c2C(=O)CCC3)cc1`, the “viability change, negative = cytotoxic” value was -14.1% (inactive).
`CCSC(=O)N(CC)CC`: the “viability change, negative = cytotoxic” value is -1.26% (inactive).
Take `CCc1ccc(C)cc1`: the “viability change, negative = cytotoxic” value is 0.0049% (inactive).
With `CCN(CC)CCNC(=O)c1cc(Cl)c(N)cc1OC`, the “viability change, negative = cytotoxic” value was 5.02% [at 35.3 µM] (inactive).
Regarding `O=C(NS(=O)(=O)/C=C/c1ccccc1)c1ccc(F)cc1Cl`, the “viability change, negative = cytotoxic” value is -14.6% (inactive).
As for `CCCCCCCCCCCCCCCC(=O)OCC`, the “viability change, negative = cytotoxic” value is 1.33% (inactive).
On to `COc1cc(NCc2ccc3nc(N)nc(N)c3c2C)cc(OC)c1OC`, for which the “viability change, negative = cytotoxic” value is -7.55% [at 35.3 µM] (inactive).
Consider `CC(C)N(C)C`, for which the “viability change, negative = cytotoxic” value is 0.698% (inactive).
`Oc1ccc2c(c1)Cc1ccccc1-2`: the “viability change, negative = cytotoxic” value was -18.4% (inactive).
Take `O=C(O)c1cccc(Oc2ccccc2)c1`: the “viability change, negative = cytotoxic” value is 8.58% (inactive).
Take `CCN(CC)c1ccc(C(=C2C=CC(=[N+](CC)CC)C=C2)c2ccc(S(=O)(=O)O)cc2S(=O)(=O)[O-])cc1`: the “viability change, negative = cytotoxic” value is -8.43% (inactive).
As for `CC1=CC[C@@]23C[C@@H]1C(C)(C)[C@@H]2CC[C@H]3C`, the figure is 3.09% (inactive).
`Nc1c(Cl)cc(Cl)cc1[N+](=O)[O-]`: the “viability change, negative = cytotoxic” value was -17.9% (inactive).
As to `CC(C)c1ccc(C#N)cc1`, the “viability change, negative = cytotoxic” value is 2.42% (inactive).
For the molecule `CC(C)(C)C(O)/C=C/c1ccc2c(c1)OCO2` (stereo not given), the “viability change, negative = cytotoxic” value was 3.32% [at 35.3 µM] (inactive).
Under `CC(=O)OCC(=O)[C@@]1(OC(C)=O)[C@@H](C)C[C@H]2[C@@H]3C[C@H](F)C4=CC(=O)C=C[C@]4(C)[C@@]3(F)[C@@H](O)C[C@@]21C` stands -8.62% [at 35.3 µM] (inactive).
Regarding `CC(C)OC(=O)c1ccccc1C(=O)OC(C)C`, the “viability change, negative = cytotoxic” value is 0.289% (inactive).
Turning to `CCNc1nc(N)nc(Cl)n1`, the “viability change, negative = cytotoxic” value is 1.45% (inactive).
In the case of `CC(C)(O)c1coc(S(=O)(=O)NC(=O)Nc2c3c(cc4c2CCC4)CCC3)c1`, the “viability change, negative = cytotoxic” value is 2.23% (inactive).
As for `C[C@@H]1[C@H](O)[C@@H](C)/C=C/C=C\C=C\C=C\C=C\C=C\C=C\[C@H](O[C@@H]2O[C@H](C)[C@@H](O)[C@H](N)[C@@H]2O)C[C@@H]2O[C@](O)(C[C@@H](O)C[C@@H](O)[C@H](O)CC[C@@H](O)C[C@@H](O)CC(=O)O[C@H]1C)C[C@H](O)[C@H]2C(=O)O` (stereo in doubt), the figure is -4.82% (inactive); as for `CC[C@H]1OC(=O)[C@H](C)[C@@H](O[C@H]2C[C@@](C)(OC)[C@@H](O)[C@H](C)O2)[C@H](C)[C@@H](O[C@@H]2O[C@H](C)C[C@H](N(C)C)[C@H]2O)[C@](C)(O)C[C@@H](C)/C(=N\OCOCCOC)[C@H](C)[C@@H](O)[C@]1(C)O`, 2.74% [at 35.3 µM] (inactive); as for `CC/C=C\C/C=C\C/C=C\CCCCCCCC(=O)OCC`, -4.77% (inactive).
Under `CCOC(=O)N1CCC(Nc2ccc(Cl)cc2N)CC1` stands -9.61% [at 35.3 µM] (inactive); under `Cc1ccc(NC(=O)N(C)C)cc1NC(=O)N(C)C`, -1.83% (inactive).
Turning to `CCN(CC)C(=O)/C(C#N)=C/c1cc(O)c(O)c([N+](=O)[O-])c1`, the “viability change, negative = cytotoxic” value is -6% [at 35.3 µM] (inactive).
Turning to `C=CC(=O)NC(C)C`, the “viability change, negative = cytotoxic” value was 1.94% (inactive).
Take `O=C1NC(=O)c2cccc3cccc1c23`: the “viability change, negative = cytotoxic” value is -30.4% (inactive).
Consider `CCN(CC)CCOC(=O)C(c1ccccc1)c1ccccc1`, for which the “viability change, negative = cytotoxic” value was -1.17% [at 35.3 µM] (inactive).
As for `Cc1cc(CCCOc2c(C)cc(-c3noc(C(F)(F)F)n3)cc2C)on1`, the “viability change, negative = cytotoxic” value is -14.6% [at 35.3 µM] (inactive).
On to `COC(=O)CC(C(C)=O)C(=O)OC` (stereo not given), for which the “viability change, negative = cytotoxic” value is 2.71% (inactive).
Under `[Cl][Nd]([Cl])[Cl]` stands -0.0257% (inactive).
Take `COc1ccc(-c2cc(C(F)F)nn2-c2ccc(S(N)(=O)=O)cc2)cc1F`: the “viability change, negative = cytotoxic” value is -11.7% [at 35.3 µM] (inactive).
In the case of `CC(C)(C)S`, the “viability change, negative = cytotoxic” value was -3.58% (inactive).
On to `COc1cc(NS(=O)(=O)c2ccc(N)cc2)nc(C)n1`, for which the “viability change, negative = cytotoxic” value is 8.87% [at 35.3 µM] (inactive).
As for `O=C(CCS)OCC(COC(=O)CCS)(COC(=O)CCS)COC(=O)CCS`, the figure is 9.05% (inactive); as for `NC(=O)c1ccccc1[N+](=O)[O-]`, -0.0923% (inactive); as for `COc1cc(NC(C)CCCN)c2ncccc2c1` (stereo not given), -3.73% [at 35.3 µM] (inactive).
As to `O=CNNC=O`, the “viability change, negative = cytotoxic” value is 2.14% (inactive).
`CCCCCCC(O)CCCCCCCCCCC(=O)OC` (stereo not given): the “viability change, negative = cytotoxic” value is -4.96% (inactive).
Under `CCCCCCCC(=O)Oc1c(Br)cc(C#N)cc1Br` stands -14.6% (inactive).
